# According to ChEMBL document CHEMBL4513216, “Probing the Open Global Health Chemical Diversity Library for Multistage-Active Starting Points for Next-Generation Antimalarials” (ACS Infect Dis, 2020):
# Out of some 69,000 compounds screened, about 8,600 (12%) showed an effect of 50% or more. The sample holds strong results, similar compounds and a random draw of the others, so the mix is not that of the screen.
# Tested on: Plasmodium berghei
# Experiment: Screen against P. berghei liver stage (PbLuc), transformed with Luciferase, at 10uM
# Format: functional, HepG2
# Conditions: tested at 10 uM
row,Structure (SMILES),INHIBITION [%]
1,CNC(=O)c1ccc(C(=O)N2CCCC2c2cnn(C)c2)cn1 (stereo not drawn),59.4
2,Cc1ccc(C(=O)N(C)Cc2cc(C)on2)cn1,21.5
3,CC(=O)N1CCCN(c2nccc(-c3cn(C)nc3C)n2)CC1,4.2
4,O=C(c1cccs1)N1CCC[C@]2(C[C@@H](OCc3ccncc3)CO2)C1,-41
5,c1ccc(-n2ccc(CN3CCCCC3Cn3cncn3)n2)cc1 (stereo not drawn),-10.1
6,CC(=O)NCC1CCN(C(=O)NCCOc2ccc3c(c2)CCC3)CC1,25.1
7,CCc1ncc(C(=O)N(CCOC)Cc2nccs2)cn1,50.5
8,Cc1ccc(C(=O)NC2CCN(Cc3noc(C(C)(C)C)n3)CC2)s1,-42.8
9,CNS(=O)(=O)c1cc(C)c2[nH]c(=O)cc(C)c2c1,56
10,CC(=O)Nc1sccc1C(=O)C(C)(C)C,77.7
11,COc1ccc(CNCC2CNc3ccnn3C2)cn1 (stereo not drawn),25.1
12,Cc1nncn1CCNC(=O)C(C)(C)c1cccc(C(F)(F)F)c1,-0.758
13,COc1cccc(CN2CC(=O)N(c3ccccc3C)CC2C)c1OC (stereo not drawn),17.8
14,COc1ccccc1-n1nc(-c2ccco2)n(CC(=O)NC2CC2)c1=O,27.6
15,CNC(=O)c1ccc(C2CN(c3cc(C)nc(N)n3)CCO2)nc1 (stereo not drawn),25.855
16,CCCc1cncnc1N1CCC(NCc2cc3ccccc3[nH]2)CC1,88.2
17,O=C(Cn1cncn1)NCC1(O)CCCc2ccccc21 (stereo not drawn),10.9
18,O=C(COc1cccc(F)c1)N1C[C@@H](CN2CCCC2)C[C@H](CO)C1,-1.315
19,CC(C)(C)c1ccc(C(=O)NCCCNC(=O)c2cnccn2)cc1,-23.45
20,NCc1ccnc(Oc2ccc(F)cc2)c1,82.9
21,O=C(Cc1ccccn1)N1CCc2c(O)nc(-c3cnccn3)nc2C1,52
22,CCCc1nnc(NCCn2nc(C)c(Cl)c2C)o1,13.7

row,Structure (SMILES),INHIBITION [%]
1,CN(CC1CCCCO1)C(=O)c1ccnc(OC2CCC2)c1 (stereo not drawn),9.48
2,Cc1ccc2c(c1C)OCC2NCc1ccc(C#N)cc1 (stereo not drawn),40.9
3,Cn1cccc1C(=O)N1CCCCC1c1[nH]ncc1S(C)(=O)=O (stereo not drawn),4.08
4,O=C(CNC1CCc2ncnn2C1)N(Cc1cccs1)C1CC1 (stereo not drawn),27.7
5,CCCC1(CO)CCCN(C(=O)CN2CCN(CC)CC2)C1 (stereo not drawn),17.4
6,CNC(=O)c1sccc1S(=O)(=O)Nc1ccc(C)cc1,61.1
7,CC(C(=O)N1CCCN(Cc2ccc(C#N)cc2)CC1)n1cncn1 (stereo not drawn),27.65
8,Cn1cc([C@@H]2CN(S(=O)(=O)c3cccs3)C[C@H]2N)c2ccncc21,41.9
9,CCn1cc(NC(=O)C2CCN(Cc3nc(C)c(C)o3)CC2)cn1,8.31
10,O=C(O)CCc1cc2n(n1)CCCN(C(=O)c1cc3ccccc3s1)C2,67.9
11,COc1ccc(N(C)Cc2nc3c(cnn3C)c(=O)[nH]2)cc1OC,35.9
12,CCc1n[nH]c(=O)c(C(=O)N2CCSC(C)(C)C2)c1CC,18.7
13,Cc1ncsc1CN(Cc1ccccc1)Cc1ncc[nH]1,46.6
14,Oc1cc(-c2cccs2)nc(C2CCCN(CC3=CCCOC3)C2)n1 (stereo not drawn),23.9
15,CC(=O)N1N=C(COc2ccc3c(c2)OCO3)OC1c1cccc(Cl)c1 (stereo not drawn),61.5
16,CC(C)CC(=O)N1Cc2ccccc2CC1C(=O)Nc1nccs1 (stereo not drawn),31.6
17,CCOc1ncccc1CNc1nnc(C)c(C)c1C#N,-23.45
18,COc1ccccc1CNCc1nn(-c2ccccc2)c2c1CCC2,36.8
19,CCCN1CCC(NC(=O)Nc2ccc(OC)c(OC)c2)CC1,-4.46
20,CC(C)N(C)Cc1cc(=O)n2c(n1)CN(S(=O)(=O)C1CC1)CCC2,25.6
21,O=C1C(NS(=O)(=O)c2ccc(F)cc2)CCN1Cc1ccccc1 (stereo not drawn),23.5
22,CS(=O)(=O)N1CCO[C@@H]2CN(Cc3ccc(F)cc3)CC[C@@H]2C1,10.5

row,Structure (SMILES),INHIBITION [%]
1,COc1cc(CNCC(C)O)cc(Cl)c1OCc1ccc(C)cc1 (stereo not drawn),52.2
2,O=C(NCCc1nnc2n1CCC2)NCC1(c2ccccc2F)CC1,33.8
3,OCCC1CN(c2ncnc3[nH]cnc23)CCN1Cc1cccs1 (stereo not drawn),53.7
4,CCc1ccc(O)c(C(=O)N2CCCN(CC(=O)N(CC)CC)CC2)c1,-1.57
5,Cn1cc(CN2CCCN(C(=O)c3ccccn3)CC2)cn1,-13.35
6,Cc1noc([C@@H]2C[C@@H]3CCN(CC4CC4)C[C@H]3O2)n1,-6.39
7,CNC(=O)c1nnc2ccc(N3CCOCC3)cc2n1,-12.2
8,CC1CCN(S(=O)(=O)c2ccc(C(=O)N3CCSCC3)cc2)CC1,-2.39
9,COc1c(CNCc2ccccc2Cn2ccnc2)c(C)nn1C,24
10,CCC(c1ccc(F)cc1F)S(=O)(=O)CCO (stereo not drawn),23.8
11,COCc1cc(NCCc2ccc(OC)cc2)n2nccc2n1,32.2
12,CN(C)CCn1nc(C2CCN(S(=O)(=O)N(C)C)C2)c2cccnc21 (stereo not drawn),6.33
13,COc1ncc(C(F)(F)F)c(C(=O)O)c1Cl,24.2
14,CN(C)C(=O)CN1CCC2(CC1)C[C@@H](O)[C@H](c1ccccc1)NC2=O,22
15,OC(CN1CCN(CCOCC(F)(F)F)CC1)c1ccccc1 (stereo not drawn),56.9
16,CCn1cnnc1C1CCN(C(=O)c2c(C)oc(C)c2C)CC1,46.7
17,Cc1cc(-c2ccnn2C)nc(C2CCCN(S(C)(=O)=O)C2)n1 (stereo not drawn),16.99
18,Cc1cccc(N2CCOCC3(C2)CN(c2cnn(C)c2)C(=O)CO3)n1 (stereo not drawn),44.4
19,CN1CCc2onc(Cn3cccc3)c2C1,-7.24
20,CN(Cc1cnn(C)c1)C(=O)Cn1c(CS(C)(=O)=O)nc2ccccc21,-7.11
21,Cc1nc(NC(=O)OC(C)(C)C)sc1C(=O)O,46.6
22,Cc1ccc(N2CCCN(C(=O)CCc3nccs3)CC2)nn1,3.73

row,Structure (SMILES),INHIBITION [%]
1,CN1CCO[C@@H]2CN(C(=O)Cc3cccs3)CC[C@@H]2C1,26.7
2,COCC(=O)N1CCC2(CCN(Cc3ccccn3)CC2)CC1,56.9
3,Cc1nc(CN2CCC3(CCN(C(=O)c4ccoc4C)CC3)C2)cs1,66.2
4,CCOc1cccc(CNCc2ccc(NC(=O)NC(C)C)cc2)c1,-18
5,CNC(=O)c1cnc(C)nc1CCNC(=O)CCc1ccccc1,-0.232
6,CCc1c(C(=O)N2CCCC(N(C)C)C2)cnn1C(C)(C)C (stereo not drawn),5.7
7,Cc1nc(Nc2cnccn2)cc(C2CCN(c3ncccn3)C2)n1 (stereo not drawn),-17.7
8,CCn1ncc2c1CCCC2NCc1ccccc1N1CCOCC1 (stereo not drawn),56.4
9,CN(Cc1ccc2c(c1)OCCO2)C(=O)NCCc1cnn(C)c1,47.6
10,CNc1cncc(C2CCCN2C(=O)Cn2ccnc2C)n1 (stereo not drawn),2.915
11,Cc1ncccc1Oc1cncc(C2CCCN2Cc2cncn2C)n1 (stereo not drawn),32.8
12,CCCN1CCCCCC1Cc1c(C(=O)NC)sc2ccccc12 (stereo not drawn),17.235
13,OCCC1CN(c2ncnc3[nH]cnc23)CCN1Cc1ccccc1 (stereo not drawn),62.4
14,COc1ccc(OCCNCc2c(C)nn(C)c2N(C)C)cc1,-7.1
15,COCCN(C/C=C/c1ccccc1)Cc1nccs1,-12.6
16,CNC(=O)c1ccc(OC)c(NCc2noc(-c3ccsc3)n2)c1,-48.5
17,CCN1CCC2(CC1)OCCN2C(=O)c1cc(Cl)c(OC)c(Cl)c1,59.5
18,CCc1ncc2c(n1)CN(c1nnc(C)c(C)c1C#N)CC2,-28.7
19,CCN1CCN(c2ccc(CNC(=O)c3ccc(Cl)o3)cn2)CC1,57.2
20,CS(=O)(=O)N1C[C@H]2CCCN(Cc3nccs3)[C@H]2C1,33.4
21,CN1CCCC(c2nccnc2-c2cccc(C(F)(F)F)c2)C1 (stereo not drawn),19.64
22,O=C(NCCN1CCNC1=O)c1cnc(-c2cccnc2)nc1,15.64

row,Structure (SMILES),INHIBITION [%]
1,O=C(Nc1cccc(CN2CCOC2=O)c1)N1CCCCCC1,-4.12
2,O=C(O)c1ccccc1-n1cc(CN2CCC(c3cc[nH]n3)C2)cn1 (stereo not drawn),22.17
3,COCCOc1ccnc(-c2noc([C@@H]3CCCN3CC(C)(C)C)n2)c1,53.2
4,Cn1cc(-c2ncnc3c2CCN(CC2CCOC2)CC3)cn1 (stereo not drawn),25.8
5,CSCC(C)(O)CNS(=O)(=O)c1cccc(Cl)c1 (stereo not drawn),-33.5
6,N#CCCCOc1cccnc1NC(=O)CCC1CCCC1,-12.1
7,O=C(O)c1ccccc1-c1ccc(CN2CCCC(O)C2)cc1 (stereo not drawn),48.6
8,CCc1cnc(N2CCC3(CC2)CN(c2cccnc2)C(=O)CO3)nc1,47.2
9,CC(c1ccco1)N(C)C(=O)NCCOc1ccc(C#N)cc1 (stereo not drawn),5.94
10,CC(C)c1nnc2n1CCN(Cc1cc(Cl)c3c(c1)OCCO3)C2,10.1
11,Cc1nc(C)n(CC2CCCCN2Cc2nnc(-c3ccco3)o2)n1 (stereo not drawn),-9.07
12,CC(C)c1nc(C(=O)N2CCOCC2CC(=O)c2ccco2)c[nH]1 (stereo not drawn),9.48
13,CC(=O)N1[C@H](CN(C)C)C[C@@H]2CN(C(=O)c3cccn3C)CC[C@@H]21,-9.74
14,COCC(C)NC(=O)CSc1ccc(F)c(Cl)c1 (stereo not drawn),46.1
15,COc1ncccc1C(=O)N1CC[C@H]2C[C@H](c3nnc(C)[nH]3)O[C@@H]2C1,15.4
16,Cc1cnccc1CN(C)C(=O)c1cccc(CCC(C)(C)O)c1,-2.39
17,CC(C)(C)c1nc(CN2CCCC2Cn2cccn2)no1 (stereo not drawn),60.5
18,CN(C)CC(C)(C)Cn1cnc(-c2ccccc2)c1-c1ncc[nH]1,18.8
19,O=C(c1ccco1)N1CCC2(CCCN(c3ncccn3)C2)C1 (stereo not drawn),77.4
20,NC(=O)c1cnc(NC2CC2)nc1CCNC(=O)CC1CCCC1,31.3
